In PubChem BioAssay (EPA / NIEHS):
Calls of active or inactive are those of the source. The calls were made as follows: active = hit-call score of the fitted dose curve at least 0.9, where 1 is the maximum; inactive = score below 0.9. Peptide text beside a SMILES is read from it.

experiment: CCTE_Shafer_MEA_acute_spike_number: CCTE's Neural Acute Assay for Total Number of Spikes, Shafer Lab (AID 2284008);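 as to AC50: curve fitted for decrease in spike count so AC50 reflects inhibitors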
Procedure: CCTE_Shafer_MEA_acute assay is conducted using Axion Biosystems 48 well microelectrode array (MEA) plates and Maestro recording system. Each well of the MEA plate contains a grid of 16 microelectrodes embedded in the culture surface. Electrically active cells, such as neurons, can be cultured over the electrodes, and electrical activity in these cells can be recorded extracellularly. The spontaneous firing of neurons is captured from each electrode on a microsecond timescale providing both temporally and spatially precise data. […] The CCTE_Shafer_MEA_acute assay uses primary cultures of rat cortical neurons. As these cultures mature over time, neural networks develop functional activity and form cohesive networks in which electrical activity can be highly coordinated. Baseline 40-minute recordings are made on days post-plating 13 or 15, followed by a secondary 40-minute recording after chemical exposure.CCTE_Shafer_MEA_acute_spike_number is a component of the CCTE_Shafer_MEA_acute assay. It measures the total number of spikes (action potential firings) in a 40-minute recording in a microelectrode array (MEA) using Axion Biosystems Maestro 768 channel amplifier with the AxIS adaptive spike detector. The recordings before and after chemical treatment are used to calculate a percent change in the spike number in each well. Data from the assay component CCTE_Shafer_MEA_acute_spike_number was analyzed into 1 assay endpoint. This assay endpoint, CCTE_Shafer_MEA_acute_spike_number, was analyzed in the negative analysis fitting direction relative to DMSO as the negative control and baseline of activity. Using a type of functional reporter, gain or loss-of-signal activity can be used to understand electrical activity.
Spontaneous activity in the cortical cultures was recorded using an Axion Biosystems Maestro 768 channel amplifier and Axion Integrated Studios (AxIS) v1.8 (or later) software. The amplifier recorded from all channels simultaneously (gain = 1200 x; sampling rate = 12.5 kHz/channel): raw signals were filtered with a Butterworth band-pass filter (300-5000 Hz), which filters out slower local field potentials leaving only fast potentials, i.e., "spikes", arising from extracellular currents associated with action potentials (Pine 2006; Wheeler and Nam 2011). On-line spike detection of filtered signals was conducted with the AxIS adaptive spike detector, using a threshold of 8x the root mean squared (rms) noise on each channel. Any electrodes with rms noise levels greater than 5 uV were grounded (e.g., no data were recorded). Once grounded, an electrode was grounded for the duration of the experiment. All recordings were conducted at 37 C. Wells were deemed usable if on the day of the exposure >/= 10 electrodes were active (defined as >/= 5 spikes/min). On DIV 13 or 15, a minimum of three wells from one cortical culture preparation were treated with each compound (0.03-40 uM). Prior to recording baseline activity, each mwMEA plate was placed in the Maestro at 37 C and allowed to sit for 20 min while firing rates stabilized. Baseline activity (40 min) was recorded before the addition of each compound. An additional 40 min of spontaneous activity was recorded in the presence of each compound. Changes in network parameters relative to baseline were assessed following compound treatment.

Structure (SMILES)	outcome	AC50
C1CNCCN1	inactive	–
Oc1ccccc1Cc1ccccc1O	–	207 nM (active)
c1ccc(Nc2cccc3ccccc23)cc1	–	1080 nM (active)
Nc1cccc(N)n1	–	5.05 nM (active)
Cc1c(C(=O)c2c[nH]n(C)c2=O)ccc(S(C)(=O)=O)c1C1=NOCC1	inactive	–
CC(C)C(=O)OCCc1ccccc1	inactive	–
Nc1nc(N)nc(-c2ccccc2)n1	inactive	–
CC(CCC(=O)O)(c1ccc(O)cc1)c1ccc(O)cc1	inactive	–
CC1(C)CC(O)CC(C)(C)N1[O]	inactive	–
CCCC(C)C(=O)OCC (stereo not drawn)	inactive	–
CC/C=C\CCOC(=O)c1ccccc1O	inactive	–
CCCCCCCCCCCC(=O)N(C)CC(=O)O	inactive	–
COC(=O)[C@H](Cc1ccccc1)NC(=O)[C@@H](N)CC(=O)O (H-Asp-Phe-OMe)	inactive	–
